# Measurements: PubChem BioAssay (Tox21)
# Inconclusive results are not listed. Entries that show only a call come without a potency. A number with no mark means an inactive call. The source made the active and inactive calls. The call rests on the fitted dose curve; in most records, active means well fitted cell-killing curve with a large enough effect in the repeat runs; inconclusive means weak or mixed curves, or effect the other way; inactive means flat fitted curve, though single readings scatter.
# Key:
# [1] = cAMP Responsive Elements (CRE) small molecule antagonists, cell-based qHTS assay: qHTS cell viability counter screen (AID 2060913); further: nearly all actives have a fitted effect of over 40% in size
# Summary of the method: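 Cytotoxicity read in the same wells as the CRE-bla HEK293T antagonist assay: after 3 h compound with 0.25 uM NKH477 final and 2 h beta-lactamase substrate, CellTiter-Glo luminescence measured.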
# [2] = cAMP Responsive Elements (CRE) small molecule agonists, cell-based qHTS assay: qHTS cell viability counter screen (AID 2060914);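 further: viability read after 3 h of compound exposure; nearly all actives have a fitted effect of over 50% in size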
# Summary of the method: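 CRE-bla HEK293T cells in 10% dialyzed FBS medium were exposed to compounds for 3 h at 37C after 18 h plating. CellTiter-Glo was then added in the same wells, and luminescence was read after 30 min at room temperature.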
# Potency means the concentration at half of the fitted maximal effect.
SMILES,Potency [1],Potency [2],"viability change, negative = cytotoxic [1]","activity change, negative = cytotoxicity [2]"
CCCCCOC(C)=O,inactive,inactive,–,–
CC(CN1c2ccccc2Sc2ccccc21)N(C)C (stereo unspecified),inactive,inactive,–,–
C=CC(=O)O[C@H]1C[C@@H]2CC[C@@]1(C)C2(C)C,inactive,inactive,–,–
C=C(C)C(=O)OC,inactive,inactive,–,–
O=CCCc1ccccc1,inactive,inactive,–,–
CCOC(=O)c1ccc(OCCN2C[C@H](O)[C@@H](O)[C@H](O)[C@H]2CO)cc1,inactive,inactive,–,–
CCCCCCCCCC[N+](C)(CCCCCCCCCC)CCC[Si](OC)(OC)OC,27.3 µM (active),24.3 µM (active),–,–
CN1CCN(c2ccccc2/C=C2\SCCN(c3ccc(Cl)c(Cl)c3)C2=O)CC1,inactive,inactive,–,–
CC(C)=CCC1=C(O)c2ccccc2C(=O)C1=O,inactive,inactive,–,–
C[C@H]1[C@H]2CC[C@H]3[C@@H]4CC=C5C[C@@H](N(C)C)CC[C@]5(C)[C@H]4CC[C@]23CN1C,inactive,inactive,–,–
OCCN(CCO)c1cccc(Cl)c1,inactive,inactive,–,–
Nc1ccc(C(=O)OCC(O)CO)cc1 (stereo unspecified),inactive,inactive,–,–
CN1C[C@H](C(=O)N[C@]2(C)O[C@@]3(O)[C@@H]4CCCN4C(=O)[C@H](Cc4ccccc4)N3C2=O)C[C@@H]2c3cccc4[nH]cc(c34)C[C@H]21,inactive,inactive,–,–
O=C(CCCCC(=O)Nc1c(I)cc(I)c(C(=O)O)c1I)Nc1c(I)cc(I)c(C(=O)O)c1I,inactive,inactive,–,–
CCCC=O,inactive,inactive,–,–
Cc1cccc(Br)c1,inactive,inactive,–,–
FC(F)(F)C(Cl)(Cl)Cl,inactive,inactive,–,–
CC1(C)O[C@@H]2C[C@H]3[C@@H]4CCC5=CC(=O)C=C[C@]5(C)[C@H]4[C@@H](O)C[C@]3(C)[C@]2(C(=O)CO)O1,inactive,inactive,–,–
C/C=C(\C)C(=O)OCCC(C)CCC=C(C)C (stereo unspecified),inactive,inactive,–,–
CN1CCN(c2cc3c(cc2F)c(=O)c(C(=O)O)cn3-c2ccc(F)cc2)CC1,inactive,inactive,–,–
CC(C)NCCCC1(C(N)=O)c2ccccc2-c2ccccc21,inactive,inactive,–,–
CC/C=C\C/C=C\C/C=C\CCCCCCCC(=O)OC,inactive,inactive,–,–
C=C[C@H]1CN2CC[C@H]1C[C@H]2[C@H](O)c1ccnc2ccc(OC)cc12,inactive,inactive,–,–
COc1ccc(CCN(C)CCCC(C#N)(c2ccc(OC)c(OC)c2)C(C)C)cc1OC (stereo unspecified),inactive,inactive,–,–

SMILES,Potency [1],Potency [2],"viability change, negative = cytotoxic [1]","activity change, negative = cytotoxicity [2]"
CC(C)(C)N,inactive,inactive,–,–
O[C@@H](CNC[C@H](O)[C@H]1CCc2cc(F)ccc2O1)[C@@H]1CCc2cc(F)ccc2O1,inactive,inactive,–,–
Cc1cccc(O)c1N,inactive,inactive,–,–
CC1CCC(C(C)(C)O)CC1 (stereo unspecified),inactive,inactive,–,–
COc1cccc(O)c1,inactive,inactive,–,–
COCCCC/C(=N\OCCN)c1ccc(C(F)(F)F)cc1,inactive,inactive,–,–
Cc1ccccc1C=O,inactive,inactive,–,–
Cc1cc(C)c(O)c(C)c1,inactive,inactive,–,–
CC(C)(C)CC(C)(C)c1ccccc1O,61.4 µM (active),61.4 µM (active),–,–
Cc1nnc(NS(=O)(=O)c2ccc(N)cc2)s1,inactive,inactive,–,–
CCCC(=O)OC,inactive,inactive,–,–
CC(C)NCC(O)COc1ccc(CC(N)=O)cc1 (stereo unspecified),inactive,inactive,–,–
O=C(Nc1ncc([N+](=O)[O-])s1)c1cccs1,21.1 µM (active),11.9 µM (active),–,–
CCCCC(CC)COC(=O)c1ccccc1O (stereo unspecified),inactive,inactive,–,–
O=C(O)c1ccccc1NCCc1ccccc1,inactive,inactive,–,–
CCCCCCCCCCOCC(O)CN (stereo unspecified),inactive,inactive,–,–
CCC(C=O)CC,inactive,inactive,–,–
COC(=O)C1=C(C)NC(C)=C(C(=O)OCC(C)C)C1c1ccccc1[N+](=O)[O-] (stereo unspecified),inactive,inactive,–,–
O=S(=O)(O)c1ccc2c(N=Nc3ccc(S(=O)(=O)O)c4ccccc34)c(O)c(S(=O)(=O)O)cc2c1,–,–,7.11% [at 8.39 µM],0.372% [at 8.39 µM]
COC(=O)/C=C/C(C)=C\C=C\C(C)=C\C=C\C=C(C)\C=C\C=C(C)\C=C\C(=O)O,inactive,inactive,–,–
CC(=O)Oc1cc2c(s1)CCN(C(C(=O)C1CC1)c1ccccc1F)C2 (stereo unspecified),inactive,inactive,–,–
CCCCCC/C=C/C(=O)OC,inactive,inactive,–,–
CCC(=O)O[C@@H]1C[C@H]2CC[C@]1(C)C2(C)C,inactive,inactive,–,–
O=[N+]([O-])c1ccc2[nH]ncc2c1,inactive,inactive,–,–
